In the library only some 11% were active in any assay of this set; here they are far more common.
ALOX12 inhib: 12-hLO (ALOX12) enzyme inhibition; purified 12-hLO, xylenol orange hydroperoxide absorbance; Potency, µM (top dose mostly 57.1 µM), most hits filed as inhibitors; 150,000 tested, 0.12% active; active = well fitted curve in the direction sought with a large enough effect; inconclusive = small, poorly fitted or top-dose-only effect, or another doubt; inactive = no such curve, though single readings can be large; an effect the other way counts as inactive or inconclusive; note: nearly all actives have a fitted effect of over 55% in size
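Purified human 12hLO (150 nM final) was preincubated with compounds for 15 min at room temperature in 25 mM Hepes pH 7.0, 0.01% Triton X-100, then reacted with 40 uM arachidonic acid for 30 min. Hydroperoxide was detected with ferrous iron/xylenol orange.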
IMPase cell inh: IMPase inhibition in cells; CHO-M1 cells, IP1 accumulation, HTRF TR-FRET ratio; inhibition (IP1 accumulation), % at 46.1 µM; 120,000 tested, under 10 active; active = well fitted curve in the direction sought with a large enough effect in the signal ratio, not every such curve was filed as active; inconclusive = small, poorly fitted or top-dose-only effect, or a change in a side signal; inactive = no such curve, though single readings can be large or run the other way; the % refers to the signal ratio;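 note: cells stimulated with carbachol in lithium chloride buffer; higher means more IMPase inhibition seen as more IP1 and lower FRET ratio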
Target sequence (P97697 whole entry, looked up): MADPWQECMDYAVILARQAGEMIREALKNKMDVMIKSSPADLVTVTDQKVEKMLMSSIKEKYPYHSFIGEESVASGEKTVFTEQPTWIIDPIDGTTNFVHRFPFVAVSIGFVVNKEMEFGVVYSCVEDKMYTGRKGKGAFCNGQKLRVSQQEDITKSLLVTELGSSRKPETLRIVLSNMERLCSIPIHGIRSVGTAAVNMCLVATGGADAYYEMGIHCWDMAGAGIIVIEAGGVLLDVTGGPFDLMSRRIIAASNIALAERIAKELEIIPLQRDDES
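Elevated IP1 in lysates lowers TR-FRET signal (665/620 ratio and 620 channel reported). Cells were CHO-M1, given carbachol (50 uM as added) plus 50mM LiCl, pH 7.4, 30 min, 37C; compounds titrated up to 46 uM; AC50 by Hill equation.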
ALDH1A1 inh: inhibitors of human aldehyde dehydrogenase 1A1 | 220,000 tested, 7.3% active | Potency, µM (doses to about 75.3 µM), usual class: inhibitors | AID 1030 | Purified ALDH1A1, NADH fluorescence, propionaldehyde substrate
HPGD inh: HPGD (human) dehydrogenase inhibition; Potency, µM, actives largely listed as inhibitors; 150,000 tested, 4.3% active; P15428; AID 894; purified HPGD, NADH fluorescence kinetic, PGE2 substrate
Target sequence (P15428 whole entry, looked up): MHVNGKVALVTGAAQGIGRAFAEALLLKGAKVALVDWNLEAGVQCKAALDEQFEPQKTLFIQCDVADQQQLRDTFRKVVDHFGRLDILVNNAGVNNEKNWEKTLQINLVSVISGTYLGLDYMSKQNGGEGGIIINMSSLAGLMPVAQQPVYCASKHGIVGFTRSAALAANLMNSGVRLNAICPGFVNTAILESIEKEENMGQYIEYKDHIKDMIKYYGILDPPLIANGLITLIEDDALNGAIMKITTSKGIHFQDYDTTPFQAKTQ
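20 nM HPGD preincubated 15 min at room temperature with compound in 50 mM Tris-HCl pH 8, 0.01% Tween 20. Started with 1 mM NAD+ and 30 uM prostaglandin E2; NADH fluorescence (360/450 nm) read 5 times over 30-s intervals, last minus first.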
PNC assembly inh: inhibitors of perinucleolar compartment assembly. PC3M PTB-GFP, PNC prevalence imaging, 16 h; active compounds read low. activity change (PNC), negative = inhibition, % at 10 µM. 140,000 tested, 3.1% active;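 active = readout at or below -70, meaning at least 70% loss of cells showing the perinucleolar compartment, a nuclear body marking cancer cells; inconclusive = readout between -30 and a set limit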
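Compounds are pinned in duplicate onto adhered PC3M cells stably expressing GFP-tagged PTB and incubated 16 h at 37 C. Cells are then fixed, nuclei stained with Hoechst, and PNC-positive cells counted.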
IMPase Li inh: IMPase inhibition in cells with lithium potentiation. CHO-M1 cells, IP1 TR-FRET (IP-One), carbachol + lithium. Potency, µM (titrated, usually from 59.4 µM), hits mostly inhibitors. 210,000 tested, 0.35% active. AID 1457; active = well fitted curve in the direction sought with a large enough effect; inconclusive = small, poorly fitted or top-dose-only effect, or another doubt; inactive = no such curve, though single readings can be large; an effect the other way counts as inactive or inconclusive;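 note: IP1 builds up when IMPase is blocked and the TR-FRET signal falls; nearly all actives have a fitted effect of over 50% in size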
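CHO cells stably expressing M1 receptor (2000/well, cultured 16–30 h) treated 30 min at 37C with compound plus low lithium. Cytosolic IP1 by TR-FRET (665/620 ratio and 620 channel) after 10 min lysis; AC50 by Hill fit.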
Of the large screens only hits and unclear results are named; the others gave an inactive call. Unless noted, calls come from the whole dose curve; as a rule, active = well fitted inhibition curve with a large enough effect (not every such curve was filed as active); inconclusive = small, poorly fitted or top-dose-only effect, or another doubt; inactive = no such curve, though single readings can be large or run the other way.

NNC(=O)c1nc[nH]c1C(=O)Nc1ccccn1	ALDH1A1 inh 22µM (no result: ALOX12 inhib, IMPase cell inh, HPGD inh, PNC assembly inh)
CCN(Cc1ccccc1)S(=O)(=O)c1cc(C(=O)NCCCN(C)C)ccc1OC	none (no result: ALOX12 inhib, IMPase cell inh, HPGD inh, PNC assembly inh)
CCCN1C(=O)C(O)(CC(=O)c2ccc3c(c2)OCCO3)c2ccccc21 (configuration not stated)	ALDH1A1 inh 7.1µM, PNC assembly inh inconclusive
Cc1ccccc1NC(=S)NCc1ccccc1	HPGD inh 28µM, PNC assembly inh inconclusive (no result: IMPase cell inh)
Cc1ccc(OCCN2C(=O)c3ccccc3C2=O)cc1	HPGD inh inconclusive, PNC assembly inh inconclusive
O=C(NCCc1ccccc1)C1CCN(C(=O)NCc2ccccc2)CC1	none
COc1cc(C#CC#CCN2CCCCC2)ccc1O	ALDH1A1 inh 1.58µM, HPGD inh 14.1µM, PNC assembly inh inconclusive
Cc1ccc(NC(=O)c2[nH]cnc2C(=O)NN)cc1	none (no result: ALOX12 inhib, IMPase cell inh, HPGD inh, PNC assembly inh)
CN(Cc1ccccc1)C(=O)CSc1cc(=O)n(C)c2ccccc12	none (no result: ALOX12 inhib, IMPase cell inh, HPGD inh, PNC assembly inh)
Cn1c(=O)c2c(O)c(Cc3ccccc3)c(=O)[nH]c2n(C)c1=O	ALDH1A1 inh 14µM, PNC assembly inh inconclusive (no result: IMPase cell inh)
CCC(Sc1nc(-c2ccccc2)cc(=O)[nH]1)C(=O)O (configuration not stated)	none
COc1ccc(C(=O)N2CCN(c3ncnc4c(-c5ccccc5)nsc34)CC2)cc1	ALDH1A1 inh 2.82µM, HPGD inh inconclusive
Cn1ncc([N+](=O)[O-])c1C(=O)Nc1nccs1	HPGD inh inconclusive, PNC assembly inh -105.5 (no result: IMPase cell inh)
CCOC(=O)c1sc(NC(=O)c2cccc(S(=O)(=O)N3CCN(C)CC3)c2)cc1C	ALDH1A1 inh inconclusive, HPGD inh 25µM
COc1cccc(Cn2c(=O)c(C)nc3cnc(Nc4cccc(OC)c4)nc32)c1	none (no result: ALOX12 inhib, IMPase cell inh, HPGD inh, PNC assembly inh)
O=C(C1CC1)N1CCc2cc(Br)cc(S(=O)(=O)NCc3ccccn3)c21	IMPase cell inh inconclusive, ALDH1A1 inh inconclusive
O=C(OCC(=O)N1CCCCC1)c1cc(NS(=O)(=O)c2ccc(Cl)c([N+](=O)[O-])c2)ccc1O	HPGD inh 8.91µM
Cc1nc(NCc2ccccc2)c2nc(-c3ccccc3)n(CCN(C)C)c2n1	ALDH1A1 inh inconclusive, HPGD inh inconclusive (no result: IMPase cell inh, PNC assembly inh)
Cc1ccccc1N1C(=O)CC(N(O)c2ccccc2)C1=O (configuration not stated)	ALDH1A1 inh inconclusive
C=CCc1cccc2cc(C(=O)NC3=C(C#N)CCC3)c(=O)oc12	ALDH1A1 inh 0.891µM, PNC assembly inh -124.4
COc1ccc(-c2nc3cnc(OC)nc3n(CCc3ccccc3)c2=O)cc1	ALDH1A1 inh inconclusive, IMPase Li inh 7.1µM (no result: ALOX12 inhib, IMPase cell inh, HPGD inh, PNC assembly inh)
COc1ccc([N+](=O)[O-])c2c1CCN2C(=O)CC[C@H](N)C(=O)O	none (no result: PNC assembly inh)
CN1CCN(CC(=O)N2N=C(c3cccs3)CC2c2ccco2)CC1 (configuration not stated)	HPGD inh inconclusive (no result: IMPase cell inh)
C/C(=N\NC(=S)NCCc1ccccc1)c1ccc(Cl)cc1	ALOX12 inhib inconclusive, ALDH1A1 inh inconclusive, PNC assembly inh inconclusive (no result: IMPase cell inh)
Cc1ccc(OC/C(=N\O)C(C)(C)C)c([N+](=O)[O-])c1	none (no result: ALOX12 inhib, IMPase cell inh, HPGD inh, PNC assembly inh)
Cc1ccc(-n2nc3c(n2)/C(=N/O)CC/C3=N\O)cc1	PNC assembly inh -100
Clc1ccc(OCCSc2nnnn2C2CCCCC2)cc1	ALDH1A1 inh inconclusive, PNC assembly inh inconclusive
Cc1ccccc1NC(=S)NCCc1ccccn1	PNC assembly inh inconclusive
COc1cc(C2Nc3ccccc3C(=O)N2c2ccccc2OC)ccc1O (configuration not stated)	ALDH1A1 inh inconclusive, HPGD inh inconclusive, PNC assembly inh inconclusive
COc1cccc(C(=O)Oc2c(Br)cc(Br)cc2/C=N/NC(=O)c2cc(C)[nH]n2)c1	none (no result: ALOX12 inhib, IMPase cell inh, HPGD inh, PNC assembly inh)
CC(=O)O[C@@H]1[C@@]2(C)O[C@H]2CC[C@]23O[C@H]2[C@H](OC3=O)C2=C(C)C(=O)O[C@@]21O	ALDH1A1 inh 28µM (no result: IMPase cell inh)
Cc1ccc(S(=O)(=O)N[C@H](CO)C(=O)O)cc1	none (no result: IMPase cell inh, PNC assembly inh)
COc1ccc(/C(O)=C2\C(=O)C(=O)N(CCN(C)C)C2c2cc(OC)c(OC)c(OC)c2)c(C)c1 (configuration not stated)	ALDH1A1 inh 28µM
COc1ccc2cc(CN(Cc3ccco3)C(=S)NCC3CCCO3)c(=O)[nH]c2c1 (configuration not stated)	ALDH1A1 inh inconclusive (no result: ALOX12 inhib, IMPase cell inh, HPGD inh, PNC assembly inh)
O=C(OCc1ccccc1)C1=NNC2C(=O)N(Cc3ccccc3)C(=O)C12 (configuration not stated)	ALDH1A1 inh inconclusive (no result: ALOX12 inhib, IMPase cell inh, HPGD inh, PNC assembly inh)
CCc1ccc(NS(=O)(=O)c2ccc3[nH]cc(C(=O)N4CCc5ccccc54)c(=O)c3c2)cc1	ALDH1A1 inh 14µM, PNC assembly inh inconclusive
O=C(COc1ccc(Cl)cc1Cl)Nn1c(=S)[nH]c2ncccc2c1=O	HPGD inh 28µM, PNC assembly inh inconclusive

Compound activity from PubChem.
